Reference: PubChem BioAssay AID1159580 (chemical genetic matrix, 2015)
Several values for one entry are separate records, joined by “and”; a condition that tells them apart may be missing. Equal entries are not always repeated. Out of some 5,500 compounds screened, about 2,000 (36%) were called active. Roughly 18% stayed inconclusive and do not appear here. Rule as the data show it: active = normalized growth mostly below about 0.91 (no sharp cut-off); inconclusive = no clear call, values can overlap the other calls; inactive = mostly above about 0.92. Some of the results follow.

Test: chemical genetic growth profiling, strain panel (AID 1159580);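 also: tested at 20 µM; growth read once vehicle control cultures reached saturation at 30 °C; 1 = growth at the plate median or of vehicle wells; lower values mean less growth of the strain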
Settings: S. cerevisiae deletion strains, growth OD

Measured: normalized growth

CN(C)C(=O)Nc1ccc(Cl)c(Cl)c1
inactive: locus YAL013W, strain DEP1, stronger effect = lower value 0.992 | locus YAL021C, strain ccr4, stronger effect = lower value 0.964 | locus YAL026C, strain drs2, stronger effect = lower value 0.97 | locus YAL030W, strain snc1, stronger effect = lower value 0.987 | locus YBL061C, strain skt5, stronger effect = lower value 0.991 | locus YBR009C, strain hhf1, stronger effect = lower value 0.926 | locus YBR021W, strain FUR4, stronger effect = lower value 0.904 | locus YBR023C, strain chs3, stronger effect = lower value 0.983 | locus YBR171W, strain sec66, stronger effect = lower value 1.01 | locus YBR229C, strain ROT2, stronger effect = lower value 1 | locus YBR231C, strain swc5, stronger effect = lower value 1.01 | locus YBR279W, strain paf1, stronger effect = lower value 0.97 | locus YCL011C, strain gbp2, stronger effect = lower value 0.954 | locus YCL016C, strain dcc1, stronger effect = lower value 0.974 | locus YCL029C, strain bik1, stronger effect = lower value 1.01 | locus YCL061C, strain MRC1, stronger effect = lower value 0.958 | locus YCL069W, strain vba3, stronger effect = lower value 0.994 | locus YCR088W, strain abp1, stronger effect = lower value 0.991 | locus YDL005C, strain med2, stronger effect = lower value 1 | locus YDL035C, strain GPR1, stronger effect = lower value 0.983 | locus YDL040C, strain nat1, stronger effect = lower value 0.991 | locus YDL074C, strain BRE1, stronger effect = lower value 0.899 | locus YDL101C, strain DUN1, stronger effect = lower value 0.999 | locus YDL134C, strain PPH21, stronger effect = lower value 0.986 | locus YDL185W, strain tfp1, stronger effect = lower value 1.02 | locus YDL192W, strain arf1, stronger effect = lower value 1 | locus YDR001C, strain nth1, stronger effect = lower value 0.99 | locus YDR069C, strain doa4, stronger effect = lower value 0.987 | locus YDR101C, strain arx1, stronger effect = lower value 1 | locus YDR137W, strain rgp1, stronger effect = lower value 1.03 | locus YDR150W, strain NUM1, stronger effect = lower value 0.993 | locus YDR159W, strain sac3, stronger effect = lower value 0.989 | locus YDR162C, strain NBP2, stronger effect = lower value 0.948 | locus YDR195W, strain ref2 1.1 | locus YDR297W, strain sur2, stronger effect = lower value 0.98 | locus YDR318W, strain mcm21, stronger effect = lower value 0.994 | locus YDR334W, strain swr1, stronger effect = lower value 1.01 | locus YDR335W, strain msn5, stronger effect = lower value 0.994 | locus YDR388W, stronger effect = lower value 0.992 | locus YDR392W, strain spt3, stronger effect = lower value 0.888 | locus YDR502C, strain sam2, stronger effect = lower value 0.989 | locus YEL003W, strain gim4, stronger effect = lower value 0.997 | locus YEL037C, strain rad23, stronger effect = lower value 0.993 | locus YEL061C, strain CIN8 (second series), stronger effect = lower value 1.01 | locus YEL061C, strain CIN8, stronger effect = lower value 0.998 | locus YER015W, strain faa2, stronger effect = lower value 0.968 | locus YER016W, strain bim1, stronger effect = lower value 0.992 | locus YER110C, stronger effect = lower value 1.01 | locus YER111C, strain swi4, stronger effect = lower value 1.02 | locus YER155C, strain BEM2 (second series), stronger effect = lower value 0.944 | locus YER155C, strain BEM2, stronger effect = lower value 1.01 | locus YER167W, strain BCK2, stronger effect = lower value 1 | locus YFR010W, strain ubp6, stronger effect = lower value 0.994 | locus YGL078C, strain dbp3, stronger effect = lower value 1.01 | locus YGL086W, strain mad1, stronger effect = lower value 0.997 | locus YGL167C, strain pmr1, stronger effect = lower value 0.988 | locus YGL173C, strain kem1, stronger effect = lower value 0.993 | locus YGL227W, strain vid30, stronger effect = lower value 0.995 | locus YGL240W, strain doc1, stronger effect = lower value 0.967 | locus YGL248W, strain PDE1, stronger effect = lower value 0.987 | locus YGL253W, strain hxk2, stronger effect = lower value 0.951 | locus YGR078C, strain PAC10, stronger effect = lower value 0.982 | locus YGR135W, strain pre9, stronger effect = lower value 0.98 | locus YGR229C, strain SMI1, stronger effect = lower value 0.942 | locus YGR252W, strain gcn5, stronger effect = lower value 0.807 | locus YHR013C, strain ard1, stronger effect = lower value 0.995 | locus YHR027C, strain rpn1, stronger effect = lower value 1.02 | locus YHR030C, strain SLT2, stronger effect = lower value 1.01 and 0.992 | locus YHR079C, strain IRE1 (second series), stronger effect = lower value 0.992 | locus YHR079C, strain IRE1, stronger effect = lower value 0.985 | locus YHR094C, strain hxt1, stronger effect = lower value 1 | locus YHR129C, strain ARP1, stronger effect = lower value 0.984 | locus YHR142W, strain chs7, stronger effect = lower value 0.887 | locus YHR200W, strain rpn10, stronger effect = lower value 0.991 | locus YIL066C, strain RNR3, stronger effect = lower value 0.981 | locus YIL073C, strain SPO22, stronger effect = lower value 0.981 | locus YIL125W, strain kgd1, stronger effect = lower value 1 | locus YIR030C, strain dcg1, stronger effect = lower value 1 | locus YJL092W, strain hpr5, stronger effect = lower value 0.982 | locus YJL095W, strain BCK1 (second series), stronger effect = lower value 1 | locus YJL095W, strain BCK1, stronger effect = lower value 0.96 and 0.984 | locus YJL115W, strain asf1, stronger effect = lower value 1 | locus YJL129C, strain trk1, stronger effect = lower value 0.984 | locus YJL134W, strain LCB3, stronger effect = lower value 0.996 | locus YJL154C, strain vps35, stronger effect = lower value 0.997 | locus YJL164C, strain tpk1, stronger effect = lower value 0.952 | locus YJL166W, strain qcr8, stronger effect = lower value 0.976 | locus YJL168C, strain set2, stronger effect = lower value 1 | locus YJL187C, strain SWE1 (second series), stronger effect = lower value 0.999 | locus YJR043C, strain POL32, stronger effect = lower value 0.88 | locus YJR066W, strain TOR1, stronger effect = lower value 0.93
